Assay results from the supplement of paper PMC6555819.

system: VDR:RXRa (NR concentration 270 nM, RXRa partner concentration 90 nM); assay: PBM binding z-score (relative to random genomic background probes); higher = stronger binding; sequences stand for … in GC…GCGATTGACAGCGTAGAATGAAGG
Protocol: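 Protein-binding microarray (Agilent 4x180K custom design, double-stranded 60-nt probes: 5' GC cap, 34-nt variable region, 24-nt constant primer region; full probe sequence given). Purified or IVT nuclear receptor:RXRα heterodimers (3:1 NR:RXRα, mostly 270:90 nM) or homodimers were incubated for 1 h in PBS with 2% milk and no ligand, then detected with Alexa488 antibodies. Fluorescence from o1-orientation probes (~5 replicates averaged) was converted to z-scores against 500 random hg19 background probes. Variable regions are seed direct-repeat (DR0–DR5) sites, all their single-nucleotide variants and half-site ablations.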

Row | Sequence | PBM binding z-score
1 | ATCTCTAGGTAAGACTCAGTTCCGTGAAGAACGC | 0.121
2 | TCTCGGTGGACACGAAGGTCAGAGCTTTCCAGAG | 1.02
3 | ATCGAAAGGTCCAGGTGAGTATAGAGAAAGGGAA | 0.18
4 | CCGAGTGGGGCAAAGGTTACCATACTCAGTACGA | 1.49
5 | TCTAGTTGGTCAATGGTCACACACTCGAAATGCG | 0.851
6 | GATACAGGGTAAGCTAGAGGCCAGAGTATGGAAA | -0.409
7 | TCATATAGGTAACACAGGTGAAAGTCGGCATCTA | 1.49
8 | TCATATAGGTAAAAGGTGAAAGTGGGTGTGGTAA | 2
9 | CCTACTGGGCCACGAAAGGTCATAGATTCAGTGA | 3.89
10 | CGTCCAAGGTCAAAAGTCAGTGAAGAGATGACGG | 3.74
11 | AGAATTAGGTTACCAAAGATCAGGGAAACGCTTG | 0.204
12 | ATATGTAGGTTAAGGGTTATTCAGGTTGGTTCGC | 3.27
13 | CCGACTGGGGCAGAAAGGTTACCATCCCATCCGG | 0.789
14 | TAGCCTAGGTCATTCAGGGGCCAGGATAGAAAGC | 2.94
15 | GCATATACGTAATACAAGGTGAAAGTCCGATTGT | 0.232
16 | GGTAGCAGGCCATTTGGGTCACTCAATGACGGGC | 1.14
17 | ATCTCTAGGTAAGACCCAGTTCAGTGAAGAACGC | 1.04
18 | CCTATTGGGCCATCAGGTCATTGATATCAACGTT | 2.12
19 | TGAATGAGGTTATAAGATCAGGTAACGTTGCAAA | 1.14
20 | GCGACTGGGCCATCAGCAGGTTACCATAACTTAA | -0.599

Row | Sequence | PBM binding z-score
21 | CCTTTCGGGTCACGAGGTTATAGCACGACGAGCG | 5.31
22 | AATACAGGGCCACTAGGCCAGAGTAGGTACGAAT | -0.225
23 | CCTGGTAGGTCATGGTCAGCTAATCTACAGTATG | 1.89
24 | CGAACTAGGTCATTGACGGGACAGTGAATAGTAA | 1.86
25 | CCTATTAGTTGACCATCAGGGCAACCGAAGCTCG | 0.508
26 | ATCGAAAGATCGTGAGGTGAGTATACAGAAAGGC | -0.0654
27 | ATCCCAAGGTGATCGTGAGGTCGTTGATACTAAC | 2.87
28 | TCTGCTAGGTCAGTTGGTCACCTAACGAGCTGCC | 0.235
29 | ACTAGTTGGTCAGCTTAGGTCACACACAATTCGG | 1.82
30 | TCTATTAGTTGATTACGGCAACCGAAACAGCGGA | 0.738
31 | CTACCAAGGTGAACAAGGTCCTTGATTACTATTC | 3.56
32 | CTCGAAAGGTCGTGCTCCGGTGAGTATACCAAAC | 3.48
33 | ATGTCTAGGTAAGACTCAGTTCAGTGAAGAACGC | 0.683
34 | AGCGAAAGGTCGTGAGGTGAGTATACAGAAAGGC | 3.51
35 | CTTTACGGGTCACTGACAGGTTATAGCATTTGGA | 3.94
36 | TAGCCTAGGTCAGATCGGGCCAGGATACGCTATA | 0.248
37 | ACTACCAGGCCAAGGGTCACTCAAGATTAGTCCG | 3.07
38 | GCTCGGAGGACAACGTCAGAGCTTTGTCCGTAGA | -0.935
39 | CCTACTGGGCCACCAAAGGTCATTGATTCAGTGA | 4.13
40 | TGAATGAGGTTAAAGATTAGGGAACGTGGCGTCG | 1.44
